Screening data from PubChem BioAssay.
The list is not random: actives were taken first. Their share in the collection is about 1.2%.
TNFa cytotox = HUVEC cytotoxicity counter-screen, TNF alpha stimulated; actives 0.17% (n = 93,000); HUVEC TNFalpha-stimulated, Hoechst cell count, imaging; cell count reduction, % at 2 µM; AID 848;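 active means cell count reduction exceeding the screen mean by over 5 SD, scaled to untreated wells per plate, cut at about 78% in these data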;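 further: cells counted after 24 h of TNF alpha exposure following the 1 h pretreatment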
VCAM1 TNFa inh = reduces TNF alpha induced VCAM1 expression in HUVEC | HUVEC TNFa-induced VCAM-1 immunofluorescence, high-content imaging | inhibition, % at 2 µM | actives 0.48% (n = 95,000) | AID 802;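 active means inhibition above the batch mean plus 3 SD, with images confirmed as a hit by eye, cut at about 37% in these data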;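 further: 0% = TNF-stimulated DMSO wells and 100% = unstimulated control wells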
E-sel TNF inh = TNF alpha driven E-selectin expression inhibition | HUVEC TNFa-induced E-selectin immunofluorescence, high content | inhibition, % at 2 µM | actives 0.71% (n = 120,000) | AID 1246;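 active means inhibition above the batch mean plus 3 SD, and confirmed as a hit on visual image review, cut at about 43% in these data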;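 further: 0% = TNF-stimulated DMSO wells and 100% = unstimulated control wells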
cytoskel mod = cytoskeleton assembly modification. HUVEC TNFa F-actin phalloidin imaging, high content. inhibition, % at 2 µM. actives 0.18% (n = 91,000). AID 836;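 active means inhibition above the batch mean plus 3 SD and confirmed as a hit by visual image inspection, cut at about 30% in these data, passing the limit was not always enough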
Active calls of the source: *; x = not tested or not shown.

SMILES	TNFa cytotox	VCAM1 TNFa inh	E-sel TNF inh	cytoskel mod
CC(=O)NNc1nc2ccccc2s1	-3	-12	x	2
Cc1ccc(OCc2nnc(N)s2)cc1	x	x	8	x
CC(Sc1nc(N)cc(=O)[nH]1)C(=O)NC1CCCCC1 (stereo unspecified)	-10	94*	-24	-7
Cc1oc2c(C)c(O)ccc2c(=O)c1-c1cnn(-c2ccccc2)c1	-15	13	59*	-18
CCOc1cc(/C=N\NC(=O)Cc2ccccc2)ccc1OCC(=O)Nc1ccc(C)c(C)c1	15	52*	-9	-15
Cc1nnc(SCC(=O)NCc2ccco2)[nH]c1=O	0	3	x	-12
COc1cc(S(=O)(=O)NC2CCCCC2C)ccc1Cl (stereo unspecified)	3	19	51*	1
CCOC(=O)N1CCN(C(=O)c2cnc(Nc3ccccc3OC)c3ccccc23)CC1	x	x	-17	x
CCOC(=O)c1ccc(Nc2cc(C)nc(N3CCOCC3)n2)cc1	-40	-9	67*	-17
COc1ccccc1C(=O)NC(C)c1nc2ccccc2[nH]1 (stereo unspecified)	-8	3	x	4
O=C(CCS(=O)(=O)c1ccccc1)Nc1nc2c(s1)COc1ccccc1-2	-65	25	x	46*
C=CCn1c(SCC(=O)Nc2ccc(C(=O)OCC)cc2)nnc1-c1sc(N)nc1C	-8	92*	-17	-8
CCN(CC)c1ccc2c(c1)OC(N)=C(C#N)C2c1cccnc1 (stereo unspecified)	51	39*	x	-51
COc1ccc(CCNC(=O)c2cc(-c3cccs3)on2)cc1OC	-64	-19	28	6
NCCN1CCN(CCN)CC1	3	94*	5	4
CCN(CC)S(=O)(=O)c1ccc(NC(=O)CSc2nnc(-c3ccc(F)cc3)o2)cc1	0	-11	61*	-8
N#Cc1ccc(NC(=O)C2CC(c3ccc(F)cc3)=NO2)cc1 (stereo unspecified)	4	-6	93*	-43
C[n+]1ccc(/C=C/c2ccc(Br)cc2)cc1	18	44*	16	x
COc1ccc(C2=NN(C(=O)CSc3nnc(C)c(=O)n3N)C(c3ccco3)C2)cc1 (stereo unspecified)	x	x	-18	x
COc1cc(/C=C/C(=O)N2CCN(CC(O)COc3ccccc3)CC2)cc(OC)c1OC (stereo unspecified)	-23	2	66*	33
O=c1c2ccccc2nc(/C=C/c2ccc([N+](=O)[O-])o2)n1CCCO	10	58*	-64	1
COc1cc(C(=O)Nc2ccc3c(c2)C(=O)c2ccccc2C3=O)cc(OC)c1OC	x	x	64*	x
CCOC(=O)c1ccc(-n2ccnc2)c(NC(=O)c2ccc(Cl)cc2)c1	x	x	62*	x
c1ccc(-n2c(-c3ccncc3)nnc2-c2cccs2)cc1	-17	0	16	15
Cc1ccc(SCCNC(=O)c2cccc([N+](=O)[O-])c2C)cc1	-3	-14	-18	3
SMILES	TNFa cytotox	VCAM1 TNFa inh	E-sel TNF inh	cytoskel mod
CCc1ccccc1OCC(=O)OCC(=O)c1c(N)n(C)c(=O)n(C)c1=O	x	x	-10	x
O=C(c1ccc(Cl)cc1)N1CCCC(c2ccccc2)=N1	1	16	100*	15
O=C(c1ccc([N+](=O)[O-])cc1)N(Cc1ccc(Br)cc1)N1C(=O)CCCC1=O	-20	30	98*	x
O=C(NCCC1=CCCCC1)c1ccc(=O)oc1	-11	15	-8	-10
CCC(=O)N1CCc2cc(S(=O)(=O)Nc3ccc4c(c3)OCCO4)ccc21	0	-2	-9	-14
COc1ccccc1NC1=C(Cl)C(=O)N(C2CCCCC2)C1=O	-36	-10	5	-19
CCOc1ccc(-c2nnc3n2N=C(c2ccc(OC)cc2)CS3)cc1	-24	8	x	-19
CC(NC(=O)Cn1c(NCCO)nc2ccccc21)c1ccccc1 (stereo unspecified)	-22	2	-22	1
FC(F)(F)c1cc(-c2ccc3c(c2)OCO3)nc(NCc2ccco2)n1	78*	78*	19	-7
CCNc1nc(NCC)nc(SCCOC(=O)c2ccccc2)n1	-47	-22	-23	7
